{"source": "PubChem BioAssay (NCI)", "key": {"[1]": {"assay": "NCI Yeast Anticancer Drug Screen. Data for the wt1 strain (AID 149);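 further: 0% = growth of vehicle-treated wt1 cultures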", "conditions": "S. cerevisiae wt1 strain (SPY 50644) growth inhibition, active compounds read high", "procedure,_shortened": "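Yeast wt1 strain exposed to compounds; growth inhibition measured relative to vehicle-treated controls.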"}, "[2]": {"assay": "NCI Yeast Anticancer Drug Screen. Data for the rad50EPP+ strain (AID 151);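 further: 0% = growth of vehicle-treated control cultures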", "conditions": "S. cerevisiae rad50 mutant strain, active compounds read high", "procedure,_shortened": "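In this screen, rad50EPP+ yeast were exposed to compounds. Growth inhibition was scored against vehicle-treated controls.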"}, "[3]": {"assay": "NCI Yeast Anticancer Drug Screen. Data for the mgt1 strain (AID 153)", "conditions": "S. cerevisiae mgt1 mutant growth inhibition, active compounds read high", "procedure,_shortened": "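mgt1 strain exposed; growth vs vehicle control recorded as inhibition.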"}, "[4]": {"assay": "NCI Yeast Anticancer Drug Screen. Data for the rad50 strain (AID 155);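 further: 0% = growth of vehicle-only cultures of the same strain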", "conditions": "S. cerevisiae rad50 strain growth inhibition, active compounds read high", "procedure,_shortened": "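Yeast carrying a defined DNA repair defect were exposed to test compounds, and growth was compared with vehicle-treated controls to give percent inhibition.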"}, "[5]": {"assay": "NCI Yeast Anticancer Drug Screen. Data for the mec2-1 strain (AID 157)", "conditions": "S. cerevisiae mec2-1 strain, active compounds read high", "procedure,_shortened": "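Vehicle-treated cultures served as reference for growth inhibition of compound-exposed mec2-1 yeast.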"}, "[6]": {"assay": "NCI Yeast Anticancer Drug Screen. Data for the rad14 strain (AID 159);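 further: 0% = growth of vehicle-treated control cultures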", "conditions": "S. cerevisiae rad14 strain growth inhibition, active compounds read high", "procedure,_shortened": "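Yeast cells carrying a defined DNA-repair defect were exposed to compounds, and growth inhibition was calculated relative to vehicle-treated control cultures.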"}, "[7]": {"assay": "NCI Yeast Anticancer Drug Screen. Data for the sgs1 mgt1 strain (AID 161);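 further: 0% = growth of cultures given vehicle only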", "conditions": "S. cerevisiae sgs1 mgt1 strain, active compounds read high", "procedure,_shortened": "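Inhibition of yeast growth, normalised to vehicle-treated controls, is reported for a strain bearing genetic alterations in DNA damage repair.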"}, "[8]": {"assay": "NCI Yeast Anticancer Drug Screen. Data for the CLN2oe strain (AID 163);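 further: 0% = growth of vehicle-only control cultures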", "conditions": "S. cerevisiae CLN2oe strain, active compounds read high", "procedure,_shortened": "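Inhibition relative to vehicle-treated yeast is reported. Cells: strain with genetic alteration in cell-cycle control, grown with compound.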"}, "[9]": {"assay": "NCI Yeast Anticancer Drug Screen. Data for the cln2 rad14 strain (AID 165);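 further: 0% = growth equal to vehicle treated cultures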", "conditions": "S. cerevisiae cln2 rad14 strain, active compounds read high", "procedure,_shortened": "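Each compound was tested on cln2 rad14 yeast. Inhibition of growth was calculated against vehicle-exposed controls.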"}, "[10]": {"assay": "NCI Yeast Anticancer Drug Screen. Data for the bub3 strain (AID 167)", "conditions": "S. cerevisiae bub3 mutant strain, active compounds read high", "procedure,_shortened": "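Compounds were applied to a genetically altered yeast strain carrying a cell-cycle control defect. Growth inhibition was scored against vehicle-treated controls.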"}, "[11]": {"assay": "NCI Yeast Anticancer Drug Screen. Data for the wt2 strain (AID 169);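 further: 0% = growth of vehicle-treated yeast cultures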", "conditions": "S. cerevisiae wt2 strain growth inhibition, active compounds read high", "procedure,_shortened": "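Inhibition of yeast growth was determined after compound treatment, normalised to controls receiving only vehicle.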"}, "[12]": {"assay": "NCI Yeast Anticancer Drug Screen. Data for the mlh1 strain (AID 171);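 further: 0% = growth of vehicle-treated control cultures of the same strain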", "conditions": "S. cerevisiae mlh1 strain growth inhibition, active compounds read high", "procedure,_shortened": "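Vehicle-normalised growth inhibition of a repair- or checkpoint-altered yeast strain following compound treatment.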"}, "[13]": {"assay": "NCI Yeast Anticancer Drug Screen. Data for the sgs1 strain (AID 173);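 further: 0% = growth of vehicle-only control cultures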", "conditions": "S. cerevisiae sgs1 mutant, active compounds read high", "procedure,_shortened": "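Screen format: yeast with repair or checkpoint alterations, compound exposure, growth read relative to vehicle.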"}, "[14]": {"assay": "NCI Yeast Anticancer Drug Screen. Data for the mlh1 rad18 strain (AID 175)", "conditions": "S. cerevisiae mlh1 rad18 strain growth inhibition, active compounds read high", "procedure,_shortened": "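Vehicle-treated cultures served as the reference for growth inhibition in a yeast strain carrying DNA damage repair alterations exposed to each compound.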"}, "[15]": {"assay": "NCI Yeast Anticancer Drug Screen. Data for the rad18 strain (AID 177)", "conditions": "S. cerevisiae rad18 mutant growth inhibition, active compounds read high", "procedure,_shortened": "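Test articles were incubated with altered yeast defective in DNA damage repair. Results are given as inhibition of growth versus vehicle.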"}, "[16]": {"conditions": "at 5.0 µM (retest, dose inferred, filed as 0.5)"}, "[17]": {"conditions": "at 50.0 µM (retest, dose inferred, filed as 5.0)"}}, "note": "This is part of a sample that, as a whole, favours compounds with a hit. Of some 79,000 tested, about 15% had one in any assay. Values without a mark were called inactive. Calls of active or inactive are those of the source. No stated cut-off is given here; in the data, active means growth inhibition above about 70%; inactive means the rest."}
{"smiles": "O=[N+]([O-])c1ccc(S(=O)(=O)Cc2ccccc2)c([N+](=O)[O-])c1", "values": [{"measurement": "growth inhibition", "setting": "[1]; at 1.2 µM", "result": 6, "unit": "%"}, {"measurement": "growth inhibition", "setting": "[1]; at 3.7 µM", "result": 9, "unit": "%"}, {"measurement": "growth inhibition", "setting": "[1]; at 11.0 µM", "result": 24, "unit": "%"}, {"measurement": "growth inhibition", "setting": "[1]; at 33.0 µM", "result": "88% (active)"}, {"measurement": "growth inhibition", "setting": "[1]; at 100.0 µM", "result": "99% (active)"}, {"measurement": "growth inhibition", "setting": "[2]; at 1.2 µM", "result": 36, "unit": "%"}, {"measurement": "growth inhibition", "setting": "[2]; at 3.7 µM", "result": 67, "unit": "%"}, {"measurement": "growth inhibition", "setting": "[2]; at 11.0 µM", "result": "87% (active)"}, {"measurement": "growth inhibition", "setting": "[2]; at 33.0 µM", "result": "97% (active)"}, {"measurement": "growth inhibition", "setting": "[2]; at 100.0 µM", "result": "97% (active)"}, {"measurement": "growth inhibition", "setting": "[3]; at 1.2 µM", "result": 10, "unit": "%"}, {"measurement": "growth inhibition", "setting": "[3]; at 3.7 µM", "result": 14, "unit": "%"}, {"measurement": "growth inhibition", "setting": "[3]; at 11.0 µM", "result": 35, "unit": "%"}, {"measurement": "growth inhibition", "setting": "[3]; at 33.0 µM", "result": "98% (active)"}, {"measurement": "growth inhibition", "setting": "[3]; at 100.0 µM", "result": "99% (active)"}, {"measurement": "growth inhibition", "setting": "[4]; at 1.2 µM", "result": 9, "unit": "%"}, {"measurement": "growth inhibition", "setting": "[4]; at 3.7 µM", "result": 14, "unit": "%"}, {"measurement": "growth inhibition", "setting": "[4]; [16]", "result": 65, "unit": "%"}, {"measurement": "growth inhibition", "setting": "[4]; at 11.0 µM", "result": 41, "unit": "%"}, {"measurement": "growth inhibition", "setting": "[4]; at 33.0 µM", "result": "87% (active)"}, {"measurement": "growth inhibition", "setting": "[4]; [17]", "result": "100% (active)"}, {"measurement": "growth inhibition", "setting": "[4]; at 50.0 µM", "result": "99.5% (active)"}, {"measurement": "growth inhibition", "setting": "[4]; at 100.0 µM", "result": "98% (active)"}, {"measurement": "growth inhibition", "setting": "[5]; at 1.2 µM", "result": 12, "unit": "%"}, {"measurement": "growth inhibition", "setting": "[5]; at 3.7 µM", "result": 18, "unit": "%"}, {"measurement": "growth inhibition", "setting": "[5]; [16]", "result": 31, "unit": "%"}, {"measurement": "growth inhibition", "setting": "[5]; at 11.0 µM", "result": 39, "unit": "%"}, {"measurement": "growth inhibition", "setting": "[5]; at 33.0 µM", "result": "96% (active)"}, {"measurement": "growth inhibition", "setting": "[5]; [17]", "result": "100% (active)"}, {"measurement": "growth inhibition", "setting": "[5]; at 50.0 µM", "result": "99.8% (active)"}, {"measurement": "growth inhibition", "setting": "[5]; at 100.0 µM", "result": "99% (active)"}, {"measurement": "growth inhibition", "setting": "[6]; at 1.2 µM", "result": 7, "unit": "%"}, {"measurement": "growth inhibition", "setting": "[6]; at 3.7 µM", "result": 10, "unit": "%"}, {"measurement": "growth inhibition", "setting": "[6]; at 11.0 µM", "result": 22, "unit": "%"}, {"measurement": "growth inhibition", "setting": "[6]; at 33.0 µM", "result": "74% (active)"}, {"measurement": "growth inhibition", "setting": "[6]; at 100.0 µM", "result": "99% (active)"}, {"measurement": "growth inhibition", "setting": "[7]; [16]", "result": 46, "unit": "%"}, {"measurement": "growth inhibition", "setting": "[7]; [17]", "result": "100% (active)"}, {"measurement": "growth inhibition", "setting": "[7]; at 50.0 µM", "result": "99.5% (active)"}, {"measurement": "growth inhibition", "setting": "[8]; at 1.2 µM", "result": -1, "unit": "%"}, {"measurement": "growth inhibition", "setting": "[8]; at 3.7 µM", "result": 7, "unit": "%"}, {"measurement": "growth inhibition", "setting": "[8]; at 11.0 µM", "result": 21, "unit": "%"}, {"measurement": "growth inhibition", "setting": "[8]; at 33.0 µM", "result": 61, "unit": "%"}, {"measurement": "growth inhibition", "setting": "[8]; at 100.0 µM", "result": "95% (active)"}, {"measurement": "growth inhibition", "setting": "[9]; [16]", "result": 7, "unit": "%"}, {"measurement": "growth inhibition", "setting": "[9]; [17]", "result": "99% (active)"}, {"measurement": "growth inhibition", "setting": "[9]; at 50.0 µM", "result": "98.6% (active)"}, {"measurement": "growth inhibition", "setting": "[10]; at 1.2 µM", "result": 1, "unit": "%"}, {"measurement": "growth inhibition", "setting": "[10]; at 3.7 µM", "result": 6, "unit": "%"}, {"measurement": "growth inhibition", "setting": "[10]; [16]", "result": 56, "unit": "%"}, {"measurement": "growth inhibition", "setting": "[10]; at 11.0 µM", "result": 44, "unit": "%"}, {"measurement": "growth inhibition", "setting": "[10]; at 33.0 µM", "result": "85% (active)"}, {"measurement": "growth inhibition", "setting": "[10]; [17]", "result": "99% (active)"}, {"measurement": "growth inhibition", "setting": "[10]; at 50.0 µM", "result": "99.4% (active)"}, {"measurement": "growth inhibition", "setting": "[10]; at 100.0 µM", "result": "95% (active)"}, {"measurement": "growth inhibition", "setting": "[11]; at 1.2 µM", "result": 7, "unit": "%"}, {"measurement": "growth inhibition", "setting": "[11]; at 3.7 µM", "result": 15, "unit": "%"}, {"measurement": "growth inhibition", "setting": "[11]; at 11.0 µM", "result": 37, "unit": "%"}, {"measurement": "growth inhibition", "setting": "[11]; at 33.0 µM", "result": "98% (active)"}, {"measurement": "growth inhibition", "setting": "[11]; at 100.0 µM", "result": "98% (active)"}, {"measurement": "growth inhibition", "setting": "[12]; at 1.2 µM", "result": 9, "unit": "%"}, {"measurement": "growth inhibition", "setting": "[12]; at 3.7 µM", "result": 17, "unit": "%"}, {"measurement": "growth inhibition", "setting": "[12]; at 11.0 µM", "result": 35, "unit": "%"}, {"measurement": "growth inhibition", "setting": "[12]; at 33.0 µM", "result": "93% (active)"}, {"measurement": "growth inhibition", "setting": "[12]; at 100.0 µM", "result": "99% (active)"}, {"measurement": "growth inhibition", "setting": "[13]; at 1.2 µM", "result": 16, "unit": "%"}, {"measurement": "growth inhibition", "setting": "[13]; at 3.7 µM", "result": 30, "unit": "%"}, {"measurement": "growth inhibition", "setting": "[13]; at 11.0 µM", "result": 65, "unit": "%"}, {"measurement": "growth inhibition", "setting": "[13]; at 33.0 µM", "result": "98% (active)"}, {"measurement": "growth inhibition", "setting": "[13]; at 100.0 µM", "result": "99% (active)"}, {"measurement": "growth inhibition", "setting": "[14]; [16]", "result": 65, "unit": "%"}, {"measurement": "growth inhibition", "setting": "[14]; [17]", "result": "100% (active)"}, {"measurement": "growth inhibition", "setting": "[14]; at 50.0 µM", "result": "99.4% (active)"}, {"measurement": "growth inhibition", "setting": "[15]; at 1.2 µM", "result": 27, "unit": "%"}, {"measurement": "growth inhibition", "setting": "[15]; at 3.7 µM", "result": 57, "unit": "%"}, {"measurement": "growth inhibition", "setting": "[15]; at 11.0 µM", "result": "87% (active)"}, {"measurement": "growth inhibition", "setting": "[15]; at 33.0 µM", "result": "96% (active)"}, {"measurement": "growth inhibition", "setting": "[15]; at 100.0 µM", "result": "99% (active)"}]}
